Screening results deposited in PubChem BioAssay by several laboratories.
Mdm2-MdmX inh: inhibitors of human Mdm2-MdmX association, primary screen, cell-based, luminescence, split luciferase, SaOS-2, uHTS | SaOS-2 split-luciferase Mdm2/MdmX complementation | inhibition, % at 8 µM | 3% of 330,000 active;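 active = inhibition of at least 50% at 8 µM in the primary screen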
Target sequence (O15151 whole entry, looked up): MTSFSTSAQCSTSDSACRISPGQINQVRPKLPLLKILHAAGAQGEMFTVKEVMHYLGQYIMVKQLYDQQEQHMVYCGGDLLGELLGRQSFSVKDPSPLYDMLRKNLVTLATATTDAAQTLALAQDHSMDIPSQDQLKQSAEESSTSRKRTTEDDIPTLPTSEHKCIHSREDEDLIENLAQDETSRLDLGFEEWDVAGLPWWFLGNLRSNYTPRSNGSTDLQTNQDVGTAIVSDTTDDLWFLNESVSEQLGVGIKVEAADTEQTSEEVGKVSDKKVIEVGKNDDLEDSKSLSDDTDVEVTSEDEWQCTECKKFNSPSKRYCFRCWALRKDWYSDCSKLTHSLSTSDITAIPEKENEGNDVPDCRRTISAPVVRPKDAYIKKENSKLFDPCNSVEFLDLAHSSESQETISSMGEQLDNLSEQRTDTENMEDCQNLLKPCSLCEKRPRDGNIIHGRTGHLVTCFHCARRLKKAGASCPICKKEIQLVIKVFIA
Target sequence (Q00987 whole entry, looked up): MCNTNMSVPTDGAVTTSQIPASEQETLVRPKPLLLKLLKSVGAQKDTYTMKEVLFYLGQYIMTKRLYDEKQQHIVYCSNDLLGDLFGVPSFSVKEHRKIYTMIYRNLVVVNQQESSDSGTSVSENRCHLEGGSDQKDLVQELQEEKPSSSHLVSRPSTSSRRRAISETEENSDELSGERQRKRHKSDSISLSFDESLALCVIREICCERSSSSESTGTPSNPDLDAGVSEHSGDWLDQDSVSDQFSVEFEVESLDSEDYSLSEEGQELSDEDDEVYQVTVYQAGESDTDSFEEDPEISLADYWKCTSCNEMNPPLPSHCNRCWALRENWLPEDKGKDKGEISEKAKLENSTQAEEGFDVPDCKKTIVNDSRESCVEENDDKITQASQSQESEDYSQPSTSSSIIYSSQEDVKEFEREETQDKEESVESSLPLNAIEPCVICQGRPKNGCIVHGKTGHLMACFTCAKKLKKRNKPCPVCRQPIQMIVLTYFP
697 NFkB inh: inhibitors of PMA/ionomycin-induced NF-kB reporter, 697 cells, primary screen, B-cell NF-kB inhibitor project, cell-based, luminescence, uHTS. 697 B-cell NF-kB luciferase reporter, 16 h. inhibition, % at 4 µM. 0.33% of 330,000 active. AID 435022, 2010; in the data active = inhibition above about 35%
Gli-Sufu block: Gli-Sufu pathway antagonists, primary screen, luciferase luminescence, Sufu-KO-LIGHT cells, uHTS; inhibition, % at 5 µM; Sufu-KO-LIGHT fibroblasts, Gli luciferase reporter luminescence; 0.74% of 340,000 active;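 active = inhibition above about 55%, limit read from the data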
Jurkat NFkB inh: inhibitors of induced NF-kB luciferase reporter, primary screen, TCR NF-kB activation inhibitor project, cell-based, luminescence, uHTS; Jurkat, PMA/ionomycin-induced NF-kB luciferase reporter; 0.53% of 330,000 active; inhibition, % at 4 µM; in the data active = inhibition above about 50%
Shn3 inh set2: reduction of Shn3 3'UTR firefly luciferase signal, primary screen, Schnurri-3 inhibitor project, cell-based, Clone20 osteoblasts, set 2. inhibition, % at 12.5 µM. 0.52% of 360,000 active. Clone20 osteoblast Shn3 3'UTR firefly luciferase, 24 h;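 active = mean inhibition of at least 75% with every replicate also reaching 75%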
Hits are given with their value; i = inactive; nt = no result given. Rows were chosen to be rich in hits. Some 3.8% of all compounds tested hit in one or more screens of this group.

SMILES	Mdm2-MdmX inh	697 NFkB inh	Gli-Sufu block	Jurkat NFkB inh	Shn3 inh set2
COc1cccc2c1O[C@H]1C(=O)CC[C@H]3CN(C)CCC231 (stereo not given in full)	i	i	i	i	89
CC1=CC(C)CC(C)OC(=O)CC(c2ccc(O)cc2)NC(=O)C(Cc2c(Br)[nH]c3ccccc23)N(C)C(=O)C(C)NC(=O)C(C)C1 (stereo not given)	nt	nt	83	nt	i
COC(=O)C1=C(c2ccc(F)cc2OCc2ccccc2)C[C@@H]2CC[C@H]1N2C(=O)NC1Cc2ccccc2C1	i	i	i	i	87
Cc1cc([N+](=O)[O-])c(Cl)cc1NC(=O)C(C)C	i	i	i	i	i
CC(O)C1C=CC=CC(=O)OC2CC3OC4C5OC5(C)C(O)CC4(COC(=O)C(O)C(C)CCO1)C2(C)C31CO1 (stereo not given)	nt	nt	92	nt	96
Cc1ccc(N2C(=O)NC(=O)/C(=C\C=C\c3ccco3)C2=O)cc1	i	i	i	i	i
COC(=O)C1C(O)CC2CCC1N2C (stereo not given)	i	i	i	i	i
COC(=O)C1=C(c2ccc3ccccc3c2)C[C@@H]2CC[C@H]1N2C(=O)NCC1CC1	i	i	i	i	89
CC1(CCl)CN1S(=O)(=O)c1ccccc1 (stereo not given)	i	i	i	i	i
CC1=CC2OC3CC4OC(=O)C=CC=CC(=O)OCCC(C)C(O)C(=O)OCC2(CC1)C4(C)C31CO1 (stereo not given)	nt	nt	92	nt	98
CCN(CCCl)c1cc(CN(C)C)cc(NC(=O)c2ccc(C(=O)Nc3cc(CN(C)C)cc(N(CC)CCCl)c3)cc2)c1	nt	nt	i	nt	96
N#Cc1ccc(NC(=O)CN2C(=O)NC3(CCCCCCC3)C2=O)cc1Cl	i	i	i	i	i
CN1CCN(c2ccc([N+](=O)[O-])c3no[n+]([O-])c23)CC1	nt	nt	65	nt	97
C[C@H]1[C@@H](OS(=O)(=O)O)C[C@@H]2C[C@H]([C@@H](O)c3cc(=O)[nH]c(=O)[nH]3)NC3=NC[C@H]1N32	nt	nt	76	nt	98
CCCC1CCCCC12C(=O)NC(=O)NC2=O (stereo not given)	nt	nt	i	nt	i
CN(C)CC(C(=O)Cc1ccccc1)c1ccccc1 (stereo not given)	nt	nt	i	nt	95
O=P1(Oc2ccccc2)OCCCS1 (stereo not given)	i	i	i	i	i
CC(N)C(=O)NC1C2C(=C(O)CC(O)C2O)C(=O)OC1(C)C(Cl)Cl (stereo not given)	nt	nt	76	nt	96
Cc1cccc(N2C(=O)NC(=O)/C(=C\C=C\c3ccco3)C2=O)c1	i	i	i	i	98
O=c1[nH]c2ccccc2n1C1CCN(C(CCc2ccccc2)c2nnnn2Cc2ccccc2)CC1 (stereo not given)	nt	nt	nt	nt	85
CCOP(=O)(OCC)C(NC(=O)c1cccc([N+](=O)[O-])c1)C(Cl)(Cl)Cl (stereo not given)	i	i	i	i	i
CCOP(=O)(OCC)C(O)c1cccnc1 (stereo not given)	i	i	i	i	i
COC(=O)C1=C(c2cccc(OCc3ccccc3)c2)C[C@@H]2CC[C@H]1N2C(=O)NCc1ccc(Cl)cc1	i	i	i	i	i
COc1cc2c(cc1OC)C1[C@H]3C(=CC[C@H]1OC2O)CCN3C (stereo not given in full)	i	i	i	i	i
CCOc1cc2c(cc1OCC)-n1cccc1C(c1ccc(F)cc1)NC2 (stereo not given)	i	i	i	i	i
SMILES	Mdm2-MdmX inh	697 NFkB inh	Gli-Sufu block	Jurkat NFkB inh	Shn3 inh set2
O=c1[nH]c2ccccc2n1C1CCN(C(c2cccs2)c2nnnn2Cc2ccccc2)CC1 (stereo not given)	nt	nt	nt	nt	85
C=CC1CN2CCC1CC2C(OC(C)=O)c1ccnc2ccc(OC)cc12 (stereo not given)	i	i	i	i	i
O=C(NCC1=C(c2ccc3ccccc3c2)C[C@@H]2CC[C@H]1N2Cc1ccco1)c1cccnc1	nt	nt	nt	nt	i
CNc1cc(Cl)c2nonc2c1[N+](=O)[O-]	nt	nt	i	nt	90
COc1ccc(C(c2nnnn2Cc2ccccc2)N2CCC(n3c(=O)[nH]c4ccccc43)CC2)cc1 (stereo not given)	nt	nt	nt	nt	i
O=[N+]([O-])c1ccc(N(CCO)CCO)c2c1no[n+]2[O-]	nt	nt	nt	nt	i
CC1CC(C)(O)CC(C(O)CC2CC(=O)NC(=O)C2)C1=O (stereo not given)	nt	nt	84	nt	94
C[C@]12CCC3[C@@H](CCC4=CC(=O)CC[C@@]43C=O)C1CCC2=O (stereo not given in full)	i	i	i	i	i
CN1C2c3ccccc3C3C4c5ccccc5C(C31)C(C2[N+](=O)[O-])N4C (stereo not given)	i	i	i	i	i
COc1cc2cc(C(=O)N3CC(COS(C)(=O)=O)c4ccc(O)cc43)[nH]c2c(OC)c1OC (stereo not given)	nt	nt	94	nt	95
CCOP(=O)(/C=C(\Cl)c1ccccc1)C(O)c1ccc(F)cc1 (stereo not given)	i	i	i	i	i
COC(=O)C1=C(c2ccc(F)cc2OCc2ccccc2)C[C@@H]2CC[C@H]1N2C(=O)N1CCOCC1	i	i	i	i	i
COC(=O)C1=C(C(=O)OC)SC2(S1)C(C(=O)OC)=C(C(=O)OC)Sc1c2ssc1=O	nt	nt	i	nt	98
CC1=CC2OC3CC4OC(=O)C=CC=CC(C(C)O)OCC(O)C5(C)OC5C(=O)OCC2(CC1O)C4(C)C31CO1 (stereo not given)	nt	nt	88	nt	98
CCOc1cc2c(cc1OCC)-n1cccc1C(c1ccc(C(C)C)cc1)NC2 (stereo not given)	i	i	i	i	90
CCC1CN2CCc3cc(OC)c(OC)cc3C2CC1CC1NCCc2c1[nH]c1ccc(O)cc21 (stereo not given)	nt	nt	87	nt	92
Cc1cc(OCC(=O)NCc2ccncc2)c2c3c(c(=O)oc2c1)CCCC3	i	i	i	i	i
COC1CC2C=C(C)C=CC=CC(=O)NC(c3ccccc3)CC=CCCC(O)CC(=O)C2=C1O (stereo not given)	nt	nt	nt	nt	98
Cn1c(=O)n(C)c2cc([N+](=O)[O-])c(N3CCNCC3)cc21	i	i	57	i	i
COC(=O)C1=C(c2cc3ccccc3o2)C[C@@H]2CC[C@H]1N2C(=O)NC(C)C	i	i	i	i	i
CC(C)(O)/C=C/C(=O)C(C)(O)C1C(O)CC2(C)C3CC=C4C(C=C(O)C(=O)C4(C)C)C3(C)C(=O)CC12C (stereo not given)	nt	nt	89	nt	89
C=C1C(=O)OC2CC(C)C3C=CC(=O)C3(C)C(O)C12 (stereo not given)	nt	nt	94	nt	97
